The values below come from PubChem BioAssay (EPA / NIEHS).

SMILES strings stand for the structures. More than one record can exist for a structure, and the calls need not agree. Activity calls are given as the source filed them. Rule for the calls: active = hit-call score of the fitted dose curve at least 0.9, where 1 is the maximum; inactive = score below 0.9.

A word on the AC50: it is the concentration at which the activity in the assay is half-maximal.

Read-out in the experiment: Macrophage Inflammatory Protein-1 Alpha (MIP1a), CCL3 (gene 6348)
In words: BSK_IMphg_MIP1a: BioMAP Diversity Plus: IMphg Assay for Macrophage Inflammatory Protein-1 Alpha (MIP1a) Biomarker Activity (AID 2284255). The conditions noted are these: primary human endothelial cells with macrophages. The procedure:
BSK_IMphg is a cell-based, multiplexed-readout assay that uses venular endothelial cells and macrophages, a human vascular primary cell, with measurements taken at 24 hours after chemical dosing in a microplate: 96-well plate.BSK_IMphg_MIP1a is an assay component measured in the BSK_IMphg assay. It measures MIP-1a antibody related to regulation of gene expression using ELISA technology.Data from the assay component BSK_IMphg_MIP1a was analyzed at the endpoint, BSK_IMphg_MIP1a, in the positive analysis fitting direction relative to DMSO as the negative control and baseline of activity. Using a type of binding reporter, gain or loss-of-signal activity can be used to understand protein changes. To generalize the intended target to other relatable targets, this assay endpoint is annotated to the 'cytokine' intended target family, where the subfamily is 'inflammatory factor'.
The levels of cell surface (or secreted, indicated by the prefix "s") biomarker endpoints were measured by ELISA. Overt cytotoxicity to cells in confluent adherent cultures (all systems other than the BT system) was assessed by measuring total protein levels using sulforhodamine B (SRB) staining in parallel cultures at the time of biomarker measurements, indicated as SRB endpoints. For proliferation assays for adherent cell types, individual cell types are cultured at sub-confluence and relative cell numbers quantified by SRB staining at time points optimized for each system (48 h: 3C and CASM3C systems; 72 h: BT and HDF3CGF systems; 96 h: SAg system). SRB was performed by staining cells with 0.1% SRB after fixation with 10% TCA and reading wells at 560 nm.Viability and proliferation of PBMC (T cells) was quantified by Alamar Blue reduction for the SAg and BT systems. For PBMC viability (referred to as PBMC Cytotoxicity within the assay endpoint names), cells were plated (75,000/well in a 96-well plate) and then chemical samples added for 1 h before addition of activators, SEB and TSST-1 (20 ng/mL final concentration each). Cells were incubated for 90 h. Then, Alamar Blue (20 uL/well) (Invitrogen, Cat DAL1100) was added for 6 h, and the plates were read with a fluorescence microplate reader at 546/580 nm (excitation/emission). For PBMC proliferation, cells were plated and activated as above but incubated for only 16 h prior to addition of Alamar Blue. Plates were read after 6 h.
`CC(O)C(F)(F)C(F)(F)F` (stereo not given): the outcome was inactive. For `OCC(F)(F)OC(F)(F)C(F)(F)OC(F)(F)C(F)(F)OC(F)(F)F`, the outcome was inactive and the concentration at half-maximal activity (AC50) was 21.2 µM (active).

Take `O=C(O)C(F)(F)C(F)(F)C(=O)O`: the outcome was inactive. Still for that read-out and setting: to `COC(=O)C(F)(F)C(F)(F)OC(F)(C(F)(F)F)C(F)(F)OC(F)=C(F)F` (stereo not given) belongs “inactive”; to `O=S(=O)(F)C(F)(F)C(F)(F)C(F)(F)C(F)(F)C(F)(F)C(F)(F)C(F)(F)C(F)(F)F`, “inactive”; to `O=C(O)C=CC(F)(C(F)(F)F)C(F)(F)F`, “inactive”. On the same count and under the same terms, under `OCC(F)(F)OC(F)(F)C(F)(F)OC(F)(F)C(F)(F)OC(F)(F)CO` stands “inactive”; under `O=C(O)C(F)(F)OC(F)(F)C(F)(F)OC(F)(F)F`, “inactive”; under `C=CC(=O)OCC(F)(F)C(F)F`, “inactive”. As for `OCC(F)(F)OC(F)(F)C(F)(F)OC(F)(F)CO`, the result was inactive. For the molecule `FC(F)(F)C(F)(C(F)(F)F)C(F)(F)C(F)(F)CC1CO1` (stereo not given), the outcome was inactive. Consider `O=C(O)C(F)(OC(F)(F)C(F)(F)C(F)(F)F)C(F)(F)F` (stereo not given), for which the outcome was inactive. Take `O=C(O)C(F)(F)OC(F)(F)C(F)(F)OC(F)(F)C(=O)O`: the outcome was inactive.

As for `NC(=O)C(F)(F)C(F)(F)F`, the outcome was inactive.
